Test results as given in PubChem BioAssay (Tox21).
Results filed as inconclusive are left out. Entries that show only a call come without a potency. Active and inactive are the calls of the source. The call rests on the fitted dose curve; in most records, active means well fitted cell-killing curve with a large enough effect in the repeat runs; inconclusive means weak or mixed curves; inactive means flat fitted curve, though single readings scatter.

Test: qHTS assay to identify small molecule antagonists of the estrogen related receptor (ERR) signaling pathway from Tox21 library - cell viability counter screen (AID 1224834); further: nearly all actives have a fitted effect of over 30% in size
Settings: ERR reporter cells viability, CellTiter-Fluor, 17.5 h; series mostly up to 92.4 µM
Source text: National Center for Advancing Translational Sciences [NCATS]
NIH Chemical Genomics Center [NCGC]
U.S. Environmental Protection Agency [EPA]
National Institutes of Environmental Health Sciences [NIEHS]
National Toxicology Program [NTP]
U.S. Food and Drug Administration [FDA]
Estrogen related receptors (ERRs), the first orphan nuclear receptors discovered, play an important role in the control of cellular energy metabolism. ERRs are required for high-energy production in response to the environmental challenges. ERR-alpha was also identified as an adverse marker for breast cancer progression; ERR-alpha-positive tumors have a poor prognosis. To screen and to identify environmental compounds that perturb the ERR signaling pathways could provide valuable information for potential therapeutic or preventive measures in the treatment of metabolic disease. To differentiate true ERR antagonists or agonist from cytotoxic substances, the assay is multiplexed with cell viability assay.
Tox21 Assay Protocol Summary:
The ERR cells were dispensed at 2,000 cells/5 ul/well in 1536-well white plates using a Multidrop dispenser. After the assay plates were incubated at a 37 C/5% CO2 incubator for 6 hours, 23 nL of compounds dissolved in DMSO, positive and negative controls or DMSO only was transferred to the assay plate by a pin tool. The plates were incubated at 37 C for 17.5 hours. 1 ul/well of CellTiter-Fluor reagent was added into the assay plates using a Flying Reagent Dispenser. After 30-minute incubation at 37 C/5% CO2, the fluorescence intensity in the plates was measured using a ViewLux plate reader.
Potency means the concentration at half of the fitted maximal effect.

Compound	Potency
CC(CN(C)C)C(C)(O)Cc1ccc(Cl)cc1 (stereo not given)	inactive
CCOC(=O)c1ccc(C#Cc2ccc3c(c2)C(C)(C)CCS3)nc1	inactive
C=CCc1ccccc1OCC(O)CNC(C)C (stereo not given)	inactive
CC1CC(C)C(=O)C1=O (stereo not given)	inactive
O=C(O)C[C@H](NC(=O)OCc1ccccc1)C(=O)O	inactive
CCCCC(CC)CN (stereo not given)	inactive
CC1(C)[C@H](C(=O)O)N2C(=O)C[C@H]2S1(=O)=O	inactive
NNC(=O)CP(=O)(c1ccccc1)c1ccccc1	inactive
CC(CO)CO	inactive
Cc1cccc(O)c1N	27.6 µM (active)
C=C/C(C)=C/C/C=C(\C)CCC=C(C)C	inactive
CCCCCC[C@@H](O)C/C=C\CCCCCCCC(=O)O	inactive
CC1(C)[C@@H](OC(=O)CCC(=O)O)CC[C@]2(C)[C@H]3C(=O)C=C4[C@@H]5C[C@@](C)(C(=O)O)CC[C@]5(C)CC[C@@]4(C)[C@]3(C)CC[C@@H]12	inactive
CCC(C)COC(C)=O (stereo not given)	inactive
OCCOCC#CCOCCO	inactive
CC(=O)Nc1cc(S(=O)(=O)O)cc2cc(S(=O)(=O)O)c(N=Nc3ccccc3)c(O)c12	24.3 µM (active)
C[C@H]1C[C@H](O)c2ccsc2S1(=O)=O	inactive
COC(=O)CCS	inactive
Oc1cccc(Nc2ccccc2)c1	inactive
N#[N+]c1ccc2c(S(=O)(=O)[O-])cccc2c1O	inactive

Compound	Potency
C=CC(C)(CCC=C(C)C)OC(=O)CC(C)C (stereo not given)	inactive
Cc1cscn1	inactive
OC(CCN1CCCC1)(c1ccccc1)C1CCCCC1 (stereo not given)	inactive
O=c1[nH]ncc2ccccc12	inactive
CCOC(=O)c1ccc(OCCN2C[C@H](O)[C@@H](O)[C@H](O)[C@H]2CO)cc1	inactive
CC(CC1c2ccccc2CCc2ccccc21)CN(C)C (stereo not given)	33.5 µM (active)
CC(C)(c1ccccc1)c1ccccc1	inactive
CNC(=O)c1cnn(-c2nc(N)c3ncn([C@@H]4O[C@H](CO)[C@@H](O)[C@H]4O)c3n2)c1	inactive
O=C(OC(=O)c1ccccc1)c1ccccc1	inactive
CC(=O)c1ccc([N+](=O)[O-])cc1	inactive
CCC(=O)C1CC(C(C)C)CC=C1C (stereo not given)	inactive
CCC1NC(=O)c2cc(S(N)(=O)=O)c(Cl)cc2N1 (stereo not given)	inactive
C=CC(=O)[O-].C=CC(=O)[O-].[Zn+2]	inactive
Nc1cccc2c1CN(C1CCC(=O)NC1=O)C2=O (stereo not given)	inactive
CCCCCCCC/C=C\CCCCCCCCO	inactive
O=c1cc(-c2ccccc2)oc2cc(O)cc(O)c12	30.6 µM (active)
CCC1(CO)COCOC1	inactive
Cc1ccc(C(C)(C)O)cc1	inactive
Cc1ccc(OC(=O)c2ccccc2O)cc1	inactive
CC(=O)Oc1ccc([N+](=O)[O-])cc1CCl	30.6 µM (active)
